Rows were chosen to be rich in hits. Some 7.5% of all compounds tested hit in one or more screens of this group.
NPC1 prom act: qHTS Assay for NPC1 Promoter Activators | Huh7 NPC1 promoter luciferase reporter, 24 h | Potency, µM (titrated, usually from 9.22 µM), for the others: at the highest dose activation, most hits filed as activators | hit rate 2.4% among 320,000 | AID 485313, 2010; note: % of control where 0% means no effect; nearly all actives have a fitted effect of over 60% in size
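Stable NPC1-promoter luciferase Huh7 line; cpd (DMSO) 24 h, 37 °C, 5% CO2; Amplite luciferase reagent 10 min RT; luminescence readout. qHTS format.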
Rab9 prom act: qHTS Assay for Rab9 Promoter Activators | hit rate 2.8% among 320,000 | Huh7 Rab9 promoter-luciferase reporter, luminescence, 24 h | Potency, µM (doses to about 9.22 µM), without a hit: at the highest dose activation, negative = inhibition, most hits filed as activators; note: % of control where 0% means no effect; nearly all actives have a fitted effect of over 60% in size
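Cells were plated at 1500 per well in reduced-serum medium with 10% FBS and left 2 h. Compound in DMSO was then added for 24 h at 37 °C. Reporter signal was read by luminescence after 10 min with luciferase detection reagent.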
FLuc counter: qHTS profiling assay for firefly luciferase inhibitor/activator using purifed enzyme and Km concentrations of substrates (counterscreen for miR-21 project) | purified FLuc, Km substrates, luminescence inhibition | hit rate 6.9% among 360,000 | Luciferin 4-monooxygenase (Photinus pyralis), P08659 | Potency, µM (top dose mostly 57.5 µM), for inactives: at the highest dose activity change, negative = inhibition, most hits filed as inhibitors;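 note: plate controls were vehicle for no effect and reference inhibitor for full effect; nearly all actives have a fitted effect of over 55% in size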
Target sequence (P08659 whole entry, looked up): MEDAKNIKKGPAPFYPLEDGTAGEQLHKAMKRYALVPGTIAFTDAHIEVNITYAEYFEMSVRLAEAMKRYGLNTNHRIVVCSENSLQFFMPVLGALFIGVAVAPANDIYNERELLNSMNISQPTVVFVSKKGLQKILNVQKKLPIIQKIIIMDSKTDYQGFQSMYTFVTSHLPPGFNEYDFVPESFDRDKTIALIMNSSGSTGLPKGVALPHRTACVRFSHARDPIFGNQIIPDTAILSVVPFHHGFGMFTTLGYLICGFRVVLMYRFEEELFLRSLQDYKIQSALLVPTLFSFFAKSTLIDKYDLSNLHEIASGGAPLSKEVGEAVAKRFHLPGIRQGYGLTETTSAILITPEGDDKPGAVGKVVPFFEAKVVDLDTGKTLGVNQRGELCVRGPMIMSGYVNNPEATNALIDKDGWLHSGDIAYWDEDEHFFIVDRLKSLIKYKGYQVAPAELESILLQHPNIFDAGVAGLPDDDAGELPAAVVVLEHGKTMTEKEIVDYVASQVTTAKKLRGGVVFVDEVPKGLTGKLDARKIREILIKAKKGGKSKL
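Purified P. pyralis luciferase (10nM final) with 10uM D-luciferin and 10uM ATP (Km levels) in 50mM Tris acetate pH 7.5, 10mM Mg acetate, 0.01% Tween-20, 0.05% BSA; qHTS 6-point titration, ~60 µM downward; luminescence read.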
SMN2 splice up: qHTS Assay for Enhancers of SMN2 Splice Variant Expression | HEK293 SMN2-luciferase splicing reporter, luminescence, 30-36 h | Potency, µM (titrated, usually from 46.1 µM), for the others: top-dose activity change, positive = activation, most hits filed as activators | hit rate 2.8% among 210,000 | AID 1458, 2008; note: % of control where 0% means no effect; nearly all actives have a fitted effect of over 55% in size
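HEK293 cells carry an SMN2 minigene-luciferase reporter in which exon 7 inclusion puts luciferase in frame. Cells were seeded at 2000 cells/well, attached for 10-12 hours, then exposed to compounds for 30-36 hours at 37C before ONE-Glo luminescence.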
ELG1 genotoxic: qHTS screen for small molecules that induce genotoxicity in human embryonic kidney (HEK293T) cells expressing luciferase-tagged ELG1. HEK293T ELG1-luciferase reporter, luminescence, 16 h. Potency, µM (titrated, usually from 46 µM), without a hit: at the top dose activity change, positive = activation, usual class: activators. hit rate 1.3% among 330,000. AID 504466, 2011; note: % of control where 0% means no effect; nearly all actives have a fitted effect of over 60% in size
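16 hr compound incubation (37 °C, 5% CO2) of HEK293T cells carrying luciferase-tagged ELG1; luciferase then measured by ONE-Glo luminescence after 30 min at RT.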
KinaseGlo FLuc: Counterscreen for Luciferase (Kinase-Glo TM) Inhibition; Luciferin 4-monooxygenase (Photuris pensylvanica), Q27757; Kinase-Glo luciferase, ATP luminescence, 8 min; Potency, µM (top dose mostly 38.3 µM), without a hit: at the top dose activity change, negative = inhibition, most hits filed as inhibitors; hit rate 0.28% among 200,000; note: % is set by controls: 0 for no effect and ±100 for the full control effect; nearly all actives have a fitted effect of over 60% in size
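Compound is pinned into ATP-containing buffer (10 uM ATP, imidazole pH 7.2, 7 mM MgCl2). Kinase-Glo luciferase reagent is then added. Light output is recorded following an 8-min room-temperature incubation.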
Active calls of the source: *; ? = inconclusive; nt = no result given; [ ] = another dose, or the depositor's remark. Calls come from the whole dose curve; as a rule, active = well fitted curve in the direction sought with a large enough effect; inconclusive = small, poorly fitted or top-dose-only effect, or another doubt; inactive = no such curve, though single readings can be large; an effect the other way counts as inactive or inconclusive. Potency is the fitted concentration of half-maximal effect.

SMILES	NPC1 prom act	Rab9 prom act	FLuc counter	SMN2 splice up	ELG1 genotoxic	KinaseGlo FLuc
Nc1nn(-c2ccccc2)nc1C(=O)OCc1c(F)cccc1Cl	nt	nt	?	7%	nt	nt
CCN(CC(=O)Nc1ccc(OC)cc1)CC(=O)Nc1ccc2c(c1)OCO2	-3%	1%	3%	nt	0%	nt
O=C(/C=C/Nc1ccccc1C(=O)O)c1cccs1	1.4µM*	1µM*	3.4µM*	11µM*	16µM*	-15%
COCCN1CCN(C(=O)c2cc(COc3ccc(F)cc3F)on2)CC1	-1%	-3%	2%	nt	1%	nt
COc1ccccc1CCNC(=O)C(=O)c1cn(CC(=O)N2CCCC2)c2ccccc12	23%	26%	11µM*	nt	2%	nt
COc1ccc(-c2cc(C(=O)NCCN3CCOCC3)c3ccccc3n2)cc1	0%	1%	17µM*	-6%	-1%	8%
Brc1ccc(-c2cn3cccnc3n2)cc1	?	2.2µM*	8.5µM*	7.9µM*	2.9µM*	-11%
CC(=O)CSc1nc2ccccc2o1	5%	19%	-16%	3%	?	4%
COc1ccc(Br)cc1S(=O)(=O)Nc1cc(-c2cn3ccccc3n2)ccc1C	nt	nt	?	-3%	nt	nt
Cc1ccc(C)c(SCc2noc(C(=O)NCC3CCCO3)c2C(=O)O)c1 (stereo not given)	7%	-7%	-3%	6%	0%	-1%
O=C(/C=C/c1cccs1)Nc1nccs1	1.8µM*	2.2µM*	?	13µM*	18µM*	-14%
COc1cccc(NC(=O)CSc2nnc(NC(=O)NC3CCCCC3)s2)c1	nt	nt	1.5µM*	nt	nt	nt
C/C(=N/N=C(/C)c1cccs1)c1cccs1	?	?	4.8µM*	nt	?	nt
Cc1c(C(=O)N(CC(C)C)c2c(N)n(Cc3ccccc3)c(=O)[nH]c2=O)sc2nc3n(c(=O)c12)CCC3	-1%	-6%	3%	nt	0%	nt
CCc1ccc(OCc2ccc(C(=O)OC)o2)cc1	?	?	17µM*	nt	?	nt
COc1ccc2[nH]c(=O)c(CN(CC3CCCO3)S(=O)(=O)c3ccccc3F)cc2c1 (stereo not given)	1%	2%	-2%	nt	-18%	nt
Cc1ccc2[nH]c(=O)c(CNS(=O)(=O)c3ccccc3)c(-c3ccccc3)c2c1	-4%	-3%	2%	-10%[1.84 µM]	-5%	1%
CC(C)(C)NC(=O)/C=C/c1ccc(C(F)(F)F)cc1	-4%	-7%	27µM*	-28%	5%	2%
CCSc1nnc(NC(=O)c2ccccc2C)s1	?	2.5µM*	24µM*	10µM*	?	-7%
Cc1ccc(C(=O)NCc2n[nH]c(=S)n2-c2ccccc2)cc1[N+](=O)[O-]	-2%	-6%	2%	-24%	2%	0%
S=c1[nH]nc(-c2cc(-c3ccccc3)n[nH]2)n1/N=C/C=C/c1ccco1	-3%	0%	13µM*	nt	5%	nt
COc1ccc(NN=Nc2ccc([N+](=O)[O-])cc2)cc1	?	3.5µM*	2.4µM*	nt	?	nt
Cc1ccc(-n2nc3cc(C)c(NC(=S)NC(=O)/C=C/c4ccco4)cc3n2)cc1	-3%	-9%	11µM*	?	8.2µM*	-3%
COC(=O)C1CCN(C(=O)[C@H](C)NC(=O)C2CC(=O)N(c3ccc(F)cc3)C2)CC1 (stereo not given in full)	-4%	-2%	1%	nt	0%	nt
CC(Oc1ccccc1)C(=O)Nc1nc2c(s1)C(=O)CC(C)(C)C2 (stereo not given)	1%	-2%	-8%	-20%	1%	-5%
CCN(CC)S(=O)(=O)c1cccc(C(=O)N[C@H](C(=O)NCc2ccc(Cl)cc2)C(C)C)c1	0%	3%	1%	-22%	-16%	19%
COc1ccc(NC(=O)CN(C)C(=O)c2ccc(OCc3ccccc3)c(OC)c2)cc1	4%	1%	4%	nt	0%	nt
